Laboratory results as given in PubChem BioAssay (NCATS).
Results filed as inconclusive are left out. A call without a number means that no potency is given here. Activity calls are given as the source filed them. Calls come from the whole dose curve; as a rule, active = well fitted inhibition curve with a large enough effect; inconclusive = small, poorly fitted or top-dose-only effect; inactive = flat fitted curve, though single readings scatter.

System: Zika virus NS2B-NS3 protease
Experiment: Primary screen GU AMC qHTS for Zika virus inhibitors (AID 1347154); note: nearly all actives have a fitted effect of over 70% in size
Summary of the method: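 Fluorogenic AMC-substrate cleavage by noncovalent NS2B-NS3 protease complex (25 nM, pH 8.0 Tris buffer with Tween 20) followed for 15 minutes at room temperature (~20% conversion). Percent inhibition from ex340/em450 signal change, fitted by 4-parameter Hill equation.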

SMILES	Potency
CC1=C(C(=O)O)N2C(=O)[C@@H](N)[C@H]2SC1	inactive
C#CC1(O)CCC2C3CCC4=CC(=O)CCC4(C)C3CCC21C (stereo not drawn)	inactive
CCCC[N+]1(C)[C@H]2CC(OC(=O)[C@H](CO)c3ccccc3)C[C@H]1[C@H]1O[C@H]12 (stereo partly drawn)	inactive
COC(C)(C)CCCC(C)C/C=C/C(C)=C/C(=O)OC(C)C (stereo not drawn)	inactive
C[C@]12COC(=O)C[C@@H]1CC[C@@H]1[C@H]2CC[C@@]2(C)[C@H]1CC[C@]2(C)O	inactive
CC(=O)OCC1=C(C(=O)O)N2C(=O)[C@@H](N)[C@@H]2SC1	inactive
N=c1c2c(-c3ccccc3)c(-c3ccccc3)n(Cc3ccccc3)c2ncn1C1CCC(O)CC1 (stereo not drawn)	inactive
CC(C)Oc1cccc(NC(=O)c2ccccc2C(F)(F)F)c1	inactive
